# According to PubChem BioAssay (NCATS):
# Records with an inconclusive call do not appear. Entries that show only a call come without a potency. A number with no mark means an inactive call. The source made the active and inactive calls. Calls follow the shape of the dose curve; as a rule, active = well fitted curve in the direction sought with a large enough effect; inconclusive = small, poorly fitted or top-dose-only effect, or another doubt; inactive = no such curve, though single readings can be large; an effect the other way counts as inactive or inconclusive.
# What was measured:
# HaCat [1] = experiment: Cytotoxic Profiling of Annotated Libraries Using Quantitative High-Throughput Screening (AID 1296008); conditions: Five cell lines viability, CellTiter-Glo ATP luminescence, 48-72 h; max response: active compounds read low; also: nearly all actives have a fitted effect of over 60% in size
# How it was run: (§1)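 Compounds were pin-transferred onto cells and incubated 48 or 72 hr at 37 degree Celsius, 95% humidity. CellTiter-Glo was added, plates sat 10 min at room temperature, then ATP-coupled luminescence was imaged as the viability read-out.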
# KB-3-1 = experiment: as above; conditions: Five cell lines viability, CellTiter-Glo ATP luminescence, 48-72 h; max response: active compounds read low
# How it was run: as §1
# NIH3T3 [2] = experiment: as above; conditions: Five cell lines viability, CellTiter-Glo ATP luminescence, 48-72 h; max response: active compounds read low
# How it was run: as §1
# HACAT [3] = experiment: qHTS assay to identify novel small-molecules to repurpose for Merkel cell carcinoma treatment (AID 1296009); conditions: MCC and control cell lines, CellTiter-Glo viability, 72 h; at 44.8 µM (top of the series) unless noted; also: nearly all actives have a fitted effect of over 60% in size
# How it was run: (§2)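 qHTS format: cells treated with library compounds in DMSO across 8 (NPC) or 11 (MIPE) concentrations. Readout after 72 hr at 37 degree celsius was CellTiter-Glo luminescence.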
# C33A = experiment: Primary qHTS to identify gynecologic anti-cancer compounds using libraries of approved drugs and bioactive compounds (AID 1345084); conditions: Gynecologic cancer cell panel viability, ATPlite luminescence, 48 h; series mostly up to 57.5 µM; also: nearly all actives have a fitted effect of over 55% in size
# How it was run: (§3)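 Measured: luminescence after ATPlite addition (15 min, RT). Exposure: 48 h, 37 C, 5% CO2.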
# CAOV3 = experiment: as above; conditions: Gynecologic cancer cell panel viability, ATPlite luminescence, 48 h; series mostly up to 57.5 µM
# How it was run: as §3
# CASKI = experiment: as above; conditions: Gynecologic cancer cell panel viability, ATPlite luminescence, 48 h; series mostly up to 57.5 µM
# How it was run: as §3
# Es-2 = experiment: as above; conditions: Gynecologic cancer cell panel viability, ATPlite luminescence, 48 h; series mostly up to 57.5 µM
# How it was run: as §3
# HeLa = experiment: as above; conditions: Gynecologic cancer cell panel viability, ATPlite luminescence, 48 h; series mostly up to 57.5 µM
# How it was run: as §3
# Hek293T [4] = experiment: as above; conditions: Gynecologic cancer cell panel viability, ATPlite luminescence, 48 h, control line for the selectivity index; series mostly up to 57.5 µM
# How it was run: as §3
# JEG-3 = experiment: as above; conditions: Gynecologic cancer cell panel viability, ATPlite luminescence, 48 h; series mostly up to 57.5 µM
# How it was run: as §3
# OV90 = experiment: as above; conditions: Gynecologic cancer cell panel viability, ATPlite luminescence, 48 h; series mostly up to 57.5 µM
# How it was run: as §3
# PA-1 = experiment: as above; conditions: Gynecologic cancer cell panel viability, ATPlite luminescence, 48 h; series mostly up to 57.5 µM
# How it was run: as §3
# SKOV3 = experiment: as above; conditions: Gynecologic cancer cell panel viability, ATPlite luminescence, 48 h; series mostly up to 57.5 µM
# How it was run: as §3
# NIH3T3 [5] = experiment: qHTS assay to identify novel small-molecules to repurpose for Merkel cell carcinoma treatment (AID 1296009); conditions: MCC and control cell lines, CellTiter-Glo viability, 72 h; series mostly up to 44.8 µM; also: nearly all actives have a fitted effect of over 60% in size
# How it was run: as §2
# HEK293T [6] = experiment: as above; conditions: MCC and control cell lines, CellTiter-Glo viability, 72 h
# How it was run: as §2
# Potency is read from the fitted curve at half-maximal effect.
smiles,measurement,setting,value
Cc1ccnc(NC(=O)C(C)c2cccc(C(=O)c3ccccc3)c2)c1 (stereo unspecified),outcome,HaCat [1],inactive
same,max response,KB-3-1,-17.5%
same,max response,NIH3T3 [2],-5.36%
same,outcome,HACAT [3],inactive
same,Potency,C33A,inactive
same,Potency,CAOV3,inactive
same,Potency,CASKI,inactive
same,Potency,Es-2,inactive
same,Potency,HeLa,inactive
same,Potency,Hek293T [4],inactive
same,Potency,JEG-3,inactive
same,Potency,OV90,inactive
same,Potency,PA-1,inactive
same,Potency,SKOV3,inactive
COC1CCN(C(=O)c2cc(Cc3n[nH]c(=O)c4ccccc34)ccc2F)CC1,max response,HaCat [1],1.07%
same,max response,KB-3-1,-17.5%
same,max response,NIH3T3 [2],-21.2%
same,Potency,C33A,inactive
same,Potency,CAOV3,inactive
same,Potency,CASKI,inactive
same,Potency,Es-2,inactive
same,Potency,HeLa,inactive
same,Potency,Hek293T [4],inactive
same,Potency,JEG-3,inactive
same,Potency,OV90,inactive
same,Potency,PA-1,inactive
same,Potency,SKOV3,inactive
C/C=C(\C)C(=O)O[C@@H]1[C@@H](C)[C@]2(O)[C@@H]3C=C(C)C(=O)[C@H]3CC(CO)=C[C@H]2C2C(C)(C)[C@@]21OC(=O)C(C)CC (stereo partly specified),outcome,HaCat [1],inactive
same,max response,KB-3-1,0.342%
same,max response,NIH3T3 [2],4.54%
same,outcome,HACAT [3],inactive [at 17.4 µM]
same,Potency,CAOV3,inactive
same,Potency,CASKI,inactive
same,Potency,Es-2,0.355 µM (active)
same,Potency,HeLa,inactive
same,Potency,Hek293T [4],inactive
same,Potency,PA-1,inactive
same,Potency,SKOV3,inactive
CCC(=O)N1CCOc2c(cc(-c3ccc(OC)c(OC)c3)cc2OC[C@H]2CCCN(C)C2)C1,max response,HaCat [1],3.21%
same,max response,KB-3-1,-9.43%
same,outcome,NIH3T3 [2],inactive
same,Potency,NIH3T3 [5],inactive
same,Potency,C33A,inactive
same,Potency,CAOV3,inactive
same,Potency,CASKI,inactive
same,Potency,Es-2,inactive
same,Potency,HeLa,inactive
same,Potency,Hek293T [4],inactive
same,Potency,JEG-3,inactive
same,Potency,OV90,inactive
same,Potency,PA-1,inactive
same,Potency,SKOV3,inactive
C=C1C(=O)OC2C1CCC1(C)C(O)CCC(=C)C21 (stereo unspecified),outcome,HaCat [1],inactive
same,max response,KB-3-1,7.7%
same,max response,NIH3T3 [2],-19.9%
same,outcome,HACAT [3],inactive
same,Potency,C33A,inactive
same,Potency,CAOV3,inactive
same,Potency,CASKI,inactive
same,Potency,Es-2,inactive
same,Potency,HeLa,inactive
same,Potency,Hek293T [4],inactive
same,Potency,JEG-3,inactive
same,Potency,OV90,inactive
same,Potency,PA-1,inactive
same,Potency,SKOV3,inactive
NC(=O)C1=CC2C3C=CC2C(OC3=O)O1 (stereo unspecified),max response,HaCat [1],-28.3%
same,max response,KB-3-1,5.92%
same,max response,NIH3T3 [2],3.24%
same,Potency,C33A,inactive
same,Potency,CAOV3,inactive
same,Potency,CASKI,inactive
same,Potency,Es-2,inactive
same,Potency,HeLa,inactive
same,Potency,Hek293T [4],inactive
same,Potency,OV90,inactive
same,Potency,PA-1,inactive
same,Potency,SKOV3,inactive
CCOc1ccc(-n2c(C(C)N(Cc3cccnc3)C(=O)Cc3ccc(F)c(C(F)(F)F)c3)nc3ncccc3c2=O)cc1 (stereo unspecified),max response,HaCat [1],-10.9%
same,outcome,KB-3-1,inactive
same,max response,NIH3T3 [2],2.59%
same,Potency,C33A,inactive
same,Potency,CAOV3,inactive
same,Potency,CASKI,inactive
same,Potency,Es-2,inactive
same,Potency,HeLa,inactive
same,Potency,Hek293T [4],inactive
same,Potency,JEG-3,inactive
same,Potency,OV90,inactive
same,Potency,PA-1,inactive
same,Potency,SKOV3,inactive
NC(N)=N/N=C/c1ccccc1Cl,max response,HaCat [1],-18.8%
same,max response,KB-3-1,-14.8%
same,max response,NIH3T3 [2],-25.1%
same,Potency,C33A,inactive
same,Potency,CAOV3,inactive
same,Potency,CASKI,inactive
same,Potency,Es-2,inactive
same,Potency,HeLa,inactive
same,Potency,Hek293T [4],inactive
same,Potency,JEG-3,inactive
same,Potency,OV90,inactive
same,Potency,PA-1,inactive
CCCCNc1ncc2c(-c3ccc(S(=O)(=O)N4CCOCC4)cc3)nn(C3CCC(O)CC3)c2n1 (stereo unspecified),Potency,HaCat [1],6.51 µM (active)
same,Potency,KB-3-1,11.6 µM (active)
same,Potency,NIH3T3 [2],7.31 µM (active)
same,Potency,CAOV3,7.94 µM (active)
same,Potency,HeLa,10 µM (active)
same,Potency,JEG-3,inactive
c1cc(NC2CCNCC2)nc(-c2cnc3ccccn23)c1,Potency,HaCat [1],3.66 µM (active)
same,Potency,KB-3-1,3.26 µM (active)
same,Potency,NIH3T3 [2],5.8 µM (active)
same,Potency,CASKI,10 µM (active)
same,Potency,Es-2,17.8 µM (active)
same,Potency,HeLa,8.91 µM (active)
same,Potency,JEG-3,inactive
same,Potency,OV90,11.2 µM (active)
same,Potency,PA-1,20 µM (active)
same,Potency,SKOV3,8.91 µM (active)
O=C(NCCN1CCOCC1)c1cc2c(Oc3ccc(NC(=O)C4(C(=O)Nc5ccc(F)cc5)CC4)cc3)ccnc2[nH]1,max response,HaCat [1],-28.8%
same,max response,KB-3-1,4.4%
same,Potency,NIH3T3 [2],6.51 µM (active)
same,Potency,C33A,inactive
same,Potency,CAOV3,inactive
same,Potency,CASKI,inactive
same,Potency,HeLa,inactive
same,Potency,Hek293T [4],inactive
same,Potency,JEG-3,inactive
same,Potency,PA-1,inactive
same,Potency,SKOV3,inactive
COc1cc2ncnc(Nc3ccc(O)c(Br)c3)c2cc1OC,Potency,HaCat [1],3.66 µM (active)
same,max response,KB-3-1,0.483%
same,Potency,NIH3T3 [2],11.6 µM (active)
same,Potency,C33A,inactive
same,Potency,CAOV3,inactive
same,Potency,Es-2,inactive
same,Potency,HeLa,inactive
same,Potency,Hek293T [4],inactive
same,Potency,JEG-3,inactive
same,Potency,OV90,inactive
C=C1C(=O)O[C@@H]2/C=C(\CO)CC/C=C(/C=O)C[C@H](O)[C@@H]12,max response,HaCat [1],-0.314%
same,outcome,KB-3-1,inactive
same,Potency,HEK293T [6],18.4 µM (active)
same,Potency,C33A,inactive
same,Potency,CASKI,inactive
same,Potency,HeLa,inactive
same,Potency,JEG-3,inactive
same,Potency,OV90,inactive
CC(=O)Nc1cccc(-c2csc(Nc3cc(C)ccn3)n2)c1,max response,HaCat [1],-25.9%
same,max response,KB-3-1,-18.5%
same,max response,NIH3T3 [2],-21%
same,Potency,C33A,inactive
same,Potency,CAOV3,inactive
same,Potency,CASKI,inactive
same,Potency,HeLa,inactive
same,Potency,JEG-3,inactive
same,Potency,OV90,inactive
C=C1CC[C@@H]2[C@](C)(CO)[C@H](O)CC[C@@]2(C)[C@@H]1C/C=C1/C(=O)OCC1OC(=O)/C(=C/CO)C(O)C[C@@H]1C(=C)CC[C@@H]2[C@](C)(CO)[C@H](O)CC[C@]21C (stereo partly specified),outcome,HaCat [1],inactive
same,outcome,KB-3-1,inactive
same,outcome,HACAT [3],inactive [at 17.4 µM]
same,Potency,C33A,inactive
same,Potency,CAOV3,inactive
same,Potency,CASKI,inactive
same,Potency,Es-2,inactive
same,Potency,HeLa,inactive
same,Potency,Hek293T [4],inactive
same,Potency,JEG-3,inactive
same,Potency,OV90,inactive
same,Potency,PA-1,inactive
COc1ccc(OC)c(-c2ccc(NC(=O)c3ccncc3F)cc2)c1,max response,HaCat [1],-19.1%
same,max response,KB-3-1,-12.6%
same,max response,NIH3T3 [2],0.707%
same,Potency,C33A,inactive
same,Potency,CASKI,inactive
same,Potency,Es-2,inactive
same,Potency,HeLa,inactive
same,Potency,Hek293T [4],inactive
same,Potency,JEG-3,inactive
same,Potency,OV90,inactive
same,Potency,PA-1,inactive
same,Potency,SKOV3,inactive
